TGFb SMAD3 inh: qHTS for Inhibitors of TGF-b; HepG2 CAGA-GFP TGF-b/SMAD3 reporter, GFP fluorescence, 18 h; TGF-beta stimulated, 500 pg/mL final; Potency, µM (series often up to 46.1 µM), for the others: at the top dose activity, negative = inhibition, actives largely listed as inhibitors; 1.2% of 410,000 active; note: % is set by controls: 0 for no effect and ±100 for the full control effect; nearly all actives have a fitted effect of over 65% in size
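Read-out: total well GFP (ex488/em500-530) summed from mean per-cell fluorescence. Cells: HEPG2 CAGA-GFP, 1% FBS DMEM, 18 h at 37 degrees C with 500 pg/mL final TGF-beta. Unstimulated wells served as the full-inhibition control; stimulated DMSO wells = 0%.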
DT40 TDP1 CPT: qHTS for Inhibitors of human tyrosyl-DNA phosphodiesterase 1 (TDP1): qHTS in cells in presence of CPT; chicken DT40 Tdp1-/-;hTDP1 cells + 20 nM CPT, ATP luminescence, 48 h; AID 686979, 2013; 12% of 420,000 active; Potency, µM (highest dose often 46.2 µM), for the others: at the top dose activity change, negative = growth inhibition, actives largely listed as inhibitors; note: % is set by controls: 0 for no effect and ±100 for the full control effect; nearly all actives have a fitted effect of over 55% in size
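Chicken DT40 Tdp1-/- cells stably complemented with human TDP1 were seeded at 400 cells/well in medium containing 20 nM camptothecin, exposed to pin-transferred compounds, and grown at 37 °C for at least 48 hr. Viability was read as ATP luminescence.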
TDP1 cell noCPT: qHTS for Inhibitors of human tyrosyl-DNA phosphodiesterase 1 (TDP1): qHTS in cells in absence of CPT; AID 686978, 2013; Potency, µM (top dose mostly 46.2 µM), for inactives: top-dose activity change, negative = growth inhibition, hits mostly inhibitors; 15% of 420,000 active; DT40 Tdp1-/- hTDP1 cells, no CPT, ATP luminescence, 48 h; note: % is set by controls: 0 for no effect and ±100 for the full control effect; nearly all actives have a fitted effect of over 55% in size
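Chicken DT40 Tdp1-/- cells stably complemented with human TDP1 were seeded at 400 cells/well with DMSO in place of 20 nM camptothecin. After compound pinning, cells grew at least 48 hr at 37 °C; viability read by CellTiter-Glo luminescence.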
HepG2 viability: qHTS for Inhibitors of TGF-b: Cytotox Counterscreen | HepG2 CAGA-GFP viability, ATP luminescence, 18 h | Potency, µM (doses to about 46.1 µM), for inactives: at the top dose activity change, negative = cytotoxicity, usual class: cytotoxic | 0.76% of 410,000 active | AID 588856, 2011
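CellTiter-Glo luminescence gave cytotoxicity after 18 hours at 37 degrees C. The cells were HepG2 CAGA-GFP in 1% FBS DMEM, stimulated with 500 pg/mL TGF-beta after compound addition. %Activity was normalised to no-cell wells (complete cell-killing) and DMSO (no toxicity), and curves were fitted and classified.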
S2 tox: Viability Counterscreen for Primary qHTS for Inhibitors of ATXN expression; S2 cells (HEK-293 line with an ATXN2-luciferase reporter) viability, CellTiter-Fluor protease fluorescence, 24 h; Potency, µM (titrated, usually from 56.7 µM), hits mostly cytotoxic; 0.49% of 400,000 active; note: nearly all actives have a fitted effect of over 40% in size
ATXN2 expr inh: Primary qHTS for Inhibitors of ATXN expression | 0.72% of 360,000 active | Potency, µM (titrated, usually from 57 µM), without a hit: top-dose activity change, negative = inhibition, most hits filed as inhibitors | HEK-293 ATXN2-luciferase reporter, luminescence, 24 h; note: % is set by controls: 0 for no effect and ±100 for the full control effect; nearly all actives have a fitted effect of over 55% in size
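qHTS (up to 57 uM final) was run with 24 h compound exposure of reporter cells at 37 °C. Each well was multiplexed: SteadyGlo luminescence measured ATXN2-luciferase expression after a fluorogenic Gly-Phe-AFC viability readout (25 uM final).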
Active calls of the source: *. Only some compounds are listed: those with a hit (about 17% of all), similar ones and a draw of the others. Calls come from the whole dose curve; as a rule, active = well fitted curve in the direction sought with a large enough effect; inconclusive = small, poorly fitted or top-dose-only effect, or another doubt; inactive = no such curve, though single readings can be large; an effect the other way counts as inactive or inconclusive. Potency is the fitted concentration of half-maximal effect.

COc1ccc(NC(=O)/C(Cl)=C(/Cl)S(=O)(=O)Cc2ccc(C)cc2)cn1 was read as TGFb SMAD3 inh inconclusive, DT40 TDP1 CPT 0.517µM*, TDP1 cell noCPT 0.82µM*, HepG2 viability 5.62µM*, S2 tox 8.91µM* and ATXN2 expr inh 7.08µM*.
C=C1C(=O)[C@]23C[C@H]1CC[C@H]2[C@]1(C)[C@@H](OC(C)=O)CC[C@@](C)(C(=O)OC)[C@H]1C[C@@H]3OC(C)=O was read as TGFb SMAD3 inh inconclusive, DT40 TDP1 CPT 0.581µM*, TDP1 cell noCPT 0.92µM*, HepG2 viability 5.62µM*, S2 tox 31.6µM* and ATXN2 expr inh inconclusive.
Screening COc1ccc(N2CCN(C(=O)C3CCCN(S(=O)(=O)c4ccc5c(c4)oc(=O)n5C)C3)CC2)cc1 (centres undefined) returned TGFb SMAD3 inh 0.2%, DT40 TDP1 CPT 11.6µM*, TDP1 cell noCPT 10.3µM*, HepG2 viability 0.6%, S2 tox inactive and ATXN2 expr inh -10.2%.
For CCCCn1nnc(NC(=O)c2ccc([N+](=O)[O-])cc2Cl)n1 the results were TGFb SMAD3 inh 3.8%, DT40 TDP1 CPT -26.5%, TDP1 cell noCPT 8.3%, HepG2 viability -3.3%, S2 tox inactive and ATXN2 expr inh 2.2%.
COc1ccc(N/C(C)=C/C(=S)Nc2ccccc2)cc1 was read as TGFb SMAD3 inh inconclusive, DT40 TDP1 CPT 10.3µM*, TDP1 cell noCPT inconclusive, HepG2 viability -30.1%, S2 tox inactive and ATXN2 expr inh -1.0%.
Screening Cc1cc(NC(=O)c2cc(-c3ccccn3)nc3ccccc23)no1 returned TGFb SMAD3 inh -17.1%, DT40 TDP1 CPT -6.8%, TDP1 cell noCPT -21.2%, HepG2 viability 3.4%, S2 tox inactive and ATXN2 expr inh 1.4%.
COC(=O)c1ccccc1NC(=O)c1ccc(-c2nc(CSc3ccc(C)cc3)c(C)o2)cc1 was read as TGFb SMAD3 inh -13.7%, DT40 TDP1 CPT -9.4%, TDP1 cell noCPT -0.5%, HepG2 viability -18.6%, S2 tox inactive and ATXN2 expr inh -3.3%.
Screening C=CCNC(=S)N/N=C(\C)c1cc(OC)c(OC)c(OC)c1 returned TGFb SMAD3 inh inconclusive, DT40 TDP1 CPT 4.11µM*, TDP1 cell noCPT 2.91µM*, HepG2 viability -30.2%, S2 tox inactive and ATXN2 expr inh -0.6%.
Screening Cc1cc(=O)n(CC(=O)N2CCCc3ccccc32)c2c1c(C)nn2-c1cccc(F)c1 returned TGFb SMAD3 inh 7.6%, DT40 TDP1 CPT 16.4µM*, TDP1 cell noCPT inconclusive, HepG2 viability 3.7%, S2 tox inactive and ATXN2 expr inh 11.1%.
For COc1ccccc1/C=C/C1(C(=O)NC2CCCC2)CC(=O)N1c1ccccc1 (centres undefined) the results were TGFb SMAD3 inh inconclusive, DT40 TDP1 CPT 6.51µM*, TDP1 cell noCPT 7.31µM*, HepG2 viability 8.4% and S2 tox inconclusive.
COC(=O)[C@]1(Cc2ccccc2)N[C@H](c2ccc(-c3ccccc3)cc2)[C@@H]2C(=O)N(C)C(=O)[C@@H]21 was read as TGFb SMAD3 inh inconclusive, DT40 TDP1 CPT inconclusive, TDP1 cell noCPT inconclusive, HepG2 viability -20.5%, S2 tox inactive and ATXN2 expr inh -15.2%.
`Cc1nsc(Nc2ccc([N+](=O)[O-])cc2)c1C#N` gave TGFb SMAD3 inh inconclusive, DT40 TDP1 CPT 2.59µM*, TDP1 cell noCPT 2.31µM*, HepG2 viability -24.1%, S2 tox inconclusive and ATXN2 expr inh -13.1%.
Screening OCCC1CN(Cc2ccc3cc(Cl)ccc3n2)CCN1Cc1ccsc1 (centres undefined) returned TGFb SMAD3 inh -19.0%, DT40 TDP1 CPT 13µM*, TDP1 cell noCPT inconclusive, HepG2 viability -26.6%, S2 tox inactive and ATXN2 expr inh -9.1%.
